From PubChem BioAssay
In the library only some 12% were active in any assay of this set; here they are far more common.
ROMK primary – ROMK potassium channel modulators, primary screen, cell-based, thallium flux, MLSMR library | 130,000 compounds, 2% hits | Tet-inducible ROMK, thallium flux fluorescence; actives lie on both sides | B-score at 10 µM | ATP-sensitive inward rectifier potassium channel 1 (Homo sapiens), P48048;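 active = signal ratio slope over the read window, or its plate-corrected B-score, at least 3 SD from the plate mean, either direction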;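 also: B-score of the F/F0 ratio slope over 7 to 12 s after thallium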
Cl transport mod – KCC2 cotransporter modulators, thallium flux, primary screen, cell-based, HEK293 KCC2, FluoZin-2 fluorescence, MLSMR. Solute carrier family 12 member 5 (Homo sapiens), Q9H2X9. KCC2 cells, thallium flux FluoZin-2 fluorescence. B-score of Tl+ flux slope (higher = more flux/activation; lower = inhibition) at 10 µM. 190,000 compounds, 2.2% hits. AID 1456, 2008;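 active = thallium flux slope and its plate-corrected score both differing from the plate sample mean at a set confidence after two filtering rounds, in either direction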;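 also: slope of fluorescence scaled to starting intensity during 10 to 20 s after thallium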
Target sequence (Q9H2X9 whole entry, looked up): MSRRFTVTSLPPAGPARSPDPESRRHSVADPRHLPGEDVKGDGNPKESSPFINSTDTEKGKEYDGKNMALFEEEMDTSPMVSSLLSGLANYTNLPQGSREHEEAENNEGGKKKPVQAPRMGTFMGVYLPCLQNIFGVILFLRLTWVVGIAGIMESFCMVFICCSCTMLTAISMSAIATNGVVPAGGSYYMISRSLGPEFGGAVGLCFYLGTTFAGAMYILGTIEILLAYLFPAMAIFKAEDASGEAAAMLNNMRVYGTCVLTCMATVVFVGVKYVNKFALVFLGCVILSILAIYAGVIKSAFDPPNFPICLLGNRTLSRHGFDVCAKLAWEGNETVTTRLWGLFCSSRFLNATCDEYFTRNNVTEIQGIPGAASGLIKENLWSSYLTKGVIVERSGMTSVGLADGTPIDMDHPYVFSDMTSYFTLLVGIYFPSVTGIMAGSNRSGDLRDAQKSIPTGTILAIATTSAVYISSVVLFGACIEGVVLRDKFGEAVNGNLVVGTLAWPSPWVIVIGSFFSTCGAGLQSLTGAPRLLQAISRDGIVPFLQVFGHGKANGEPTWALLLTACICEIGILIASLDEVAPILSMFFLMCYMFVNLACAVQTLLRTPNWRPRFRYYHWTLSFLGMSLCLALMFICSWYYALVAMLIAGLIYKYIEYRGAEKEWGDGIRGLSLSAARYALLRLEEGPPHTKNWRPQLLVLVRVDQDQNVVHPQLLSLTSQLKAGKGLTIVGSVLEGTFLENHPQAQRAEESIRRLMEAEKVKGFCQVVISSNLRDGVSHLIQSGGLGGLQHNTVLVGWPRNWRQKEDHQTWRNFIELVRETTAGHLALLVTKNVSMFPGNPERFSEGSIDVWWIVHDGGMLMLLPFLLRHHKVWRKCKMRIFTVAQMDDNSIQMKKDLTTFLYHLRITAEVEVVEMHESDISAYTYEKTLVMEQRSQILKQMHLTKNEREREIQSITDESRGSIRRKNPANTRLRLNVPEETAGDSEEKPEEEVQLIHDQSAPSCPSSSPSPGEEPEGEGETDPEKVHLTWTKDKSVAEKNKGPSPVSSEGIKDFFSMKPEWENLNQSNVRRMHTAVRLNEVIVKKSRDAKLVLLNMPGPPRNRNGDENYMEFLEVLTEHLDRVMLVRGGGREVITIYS
Calpain2 inh – inhibitors of pig calpain II, primary screen, biochemical, fluorogenic peptide substrate, 1536-well | purified calpain II, 30 min | inhibition, % at 16 µM | 220,000 compounds, 0.37% hits;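 active = inhibition above about 50%, limit read from the data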
L major viab – Leishmania major promastigote growth inhibition, primary screen | 200,000 compounds, 9% hits | Leishmania major promastigotes, resazurin fluorescence viability | inhibition, % at 10 µM; in the data active = inhibition above about 50%;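 also: promastigotes grown with compound for 44 hours at 28 °C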
WT yeast gro inh – growth inhibition of WT strain, primary screen, mitochondrial fusion inhibitor project, WT and mutant strains, chemical genetic; inhibition, % at 10 µM; 190,000 compounds, 2.1% hits; mitochondrial fusion phenotypic screen; in the data active = inhibition above about 58%; tested in S. cerevisiae
* = called active by the depositor; i = inactive; . = not tested or not shown.

SMILES	ROMK primary	Cl transport mod	Calpain2 inh	L major viab	WT yeast gro inh
Cc1ccccc1C1CC(=O)NC2=C1C(=O)CCC2 (stereo not drawn)	0.691	1.06	-51.0	-3.6	-2.4
CC1CC(C)CN(CCOc2ccccc2-c2ccccc2)C1 (stereo not drawn)	-2.1	-0.0265	26.3	31.9	22.9
CC(NC(=O)OCc1ccccc1)C(=O)Oc1cc2oc(=O)cc(-c3ccccc3)c2cc1Cl (stereo not drawn)	-0.0306	-0.651	-224.9	-8.8	-7.8
COc1ccc(NC(=O)C2CC2)cc1-n1cnnn1	.	0.088	-13.3	-7.9	3.1
CCCc1c(O)nc(SCC(=O)NCc2ccco2)[nH]c1=O	0.23	0.0593	3.0	-0.4	-1.4
CCN(CC)c1ccc(NC(=S)NCC2CCCO2)cc1 (stereo not drawn)	.	.	25.6	8.3	14.9
CCSc1nnc(NC(=O)COc2ccc3ccccc3c2)s1	.	-0.667	8.0	-9.2	83.7*
COc1ccc(-c2cc(C3CCN(Cc4ccc([N+](=O)[O-])cc4)CC3)[nH]n2)cc1	0.0694	.	9.7	56.2*	-5.7
O=C(NCC1CCCO1)C(=O)NCC(c1ccco1)N1CCN(c2ccccc2F)CC1 (stereo not drawn)	0.0533	-0.0914	-8.5	53.5*	6.2
COc1ccc(/C=N/NC(=O)C(Cc2c[nH]c3ccccc23)NC(=O)OCC(C)C)cc1[N+](=O)[O-] (stereo not drawn)	.	.	-50.0	99.4*	20.0
Cc1ccsc1/C=N/N1CCN(c2ccccc2)CC1	.	.	31.4	52.6*	-1.8
CCNC(=S)N/N=C1\CCCCc2ccccc21	.	6.59*	6.9	-3.3	65.3
COc1ccc(C2=NN(C(=O)CSc3ncccn3)C(c3cccc(OC)c3OC)C2)cc1 (stereo not drawn)	0.235	.	-83.6	78.6*	-10.6
CCC(=O)N1CC(C)C(=O)Nc2ccccc21 (stereo not drawn)	0.999	1.02	8.6	-3.3	-14.2
CCOc1ccc(NC(=S)N2CCN(c3ccc(N4CCOCC4)nn3)CC2)cc1	.	-0.291	-275.2	8.8	9.3
CCOC(=O)c1c[nH][nH]c1=O	-0.0194	0.452	2.1	.	.
O=C(CSc1ncnc2scc(-c3ccccc3)c12)Nc1ccc(C(=O)O)cc1	.	0.406	28.4	.	.
S=c1[nH]c(-c2ccccc2)cn1/N=C/c1ccncc1	-0.488	1.84	-11.8	.	.
COc1ccccc1-n1cc(C(=O)NCC(=O)N2CCN(Cc3ccccc3)CC2)c2ccccc2c1=O	0.63	-0.68	-22.0	-5.9	1.9
O=C(CSc1nccn1-c1ncc(C(F)(F)F)cc1Cl)c1ccc(Cl)cc1	.	.	-9.0	2.4	-2.1
CCOC(=O)c1ccc(N2C(=O)CC(N(Cc3ccc4c(c3)OCO4)C(=O)Nc3ccccc3)C2=O)cc1 (stereo not drawn)	.	0.778	7.5	10.4	17.9
CN(C)CCNC(=O)c1ccc(CS(=O)(=O)c2c(Cl)cccc2Cl)o1	.	.	-18.4	7.2	6.9
O=C(O)CCC(=O)Nc1ccccc1C(=O)NCCc1ccccc1	-0.569	1.28	-6.3	55.5*	-14.5
COC(=O)c1[nH]c2cccc(Cl)c2c1NC(=O)CN(C)C1CCCCC1	-0.508	-0.00352	-30.8	-0.7	61.2*
Cc1cccc(N2CCN(C(=S)NCc3ccco3)CC2)c1C	0.842	-1.66	18.7	42.4	57.1
SMILES	ROMK primary	Cl transport mod	Calpain2 inh	L major viab	WT yeast gro inh
O=S(=O)(/C=C/c1ccccc1)Nc1ccc(F)cc1	1.27	0.307	-4.3	1.5	-21.7
CCOC(=O)C1CCN(Cc2cnc(Oc3ccc(C(C)(C)C)cc3)s2)CC1	.	.	-9.4	90.8*	0.7
Cc1c(Nc2nc3ccccc3nc2N2CCN(c3ccccc3)CC2)c(=O)n(-c2ccccc2)n1C	-0.0368	-0.98	-1.1	53.1*	16.3
Cc1ccc(C2C3=C(CCCC3=O)N=C3c4ccccc4C(=O)C32)cc1 (stereo not drawn)	-0.459	-2.02	-11.7	66.7*	-11.4
O=C(Cn1cnc2c(cnn2-c2ccc(F)cc2)c1=O)N1CCN(c2ccccc2F)CC1	.	-0.948	-57.9	12.5	-5.5
CCOC(=O)N1CCN(C(=O)CN(C)S(=O)(=O)c2ccc3c(c2)C(C)(C)C(=O)N3C)CC1	0.747	.	14.3	-0.4	67.6*
Cc1ccc(S(=O)(=O)C2(C(=O)Nc3ccc(C(C)C)cc3)CC2)cc1	0.342	0.135	4.6	28.2	29.3
COc1ccc(C(=O)N(Cc2nc(-c3ccc(C)cc3)no2)C2CCCCC2)cc1OC	.	.	45.4	10.4	64.9*
O=C(/C=C/c1ccccc1)NC(NC(=S)Nc1ccc(Cl)cc1Cl)C(Cl)(Cl)Cl (stereo not drawn)	.	-0.541	-38.1	58.8*	38.3
Cn1c(-c2ccc3c(c2)OCO3)cnc1NCc1ccc(Cl)cc1	.	.	10.2	92.1*	-7.2
Cc1noc(C)c1C(c1ccccc1)c1ccccc1	-1.1	0.506	11.6	1.7	45.4
FC(F)(F)c1cccc(N2CCN(Cc3cccnc3)CC2)c1	.	-0.93	-11.3	88.2*	28.3
CN(C)CCCOc1cccc(Cl)c1	0.00488	-0.747	17.7	-0.9	-25.4
CC1CC(C)(C)NC(=S)N1CC(=O)NCc1ccccc1Cl (stereo not drawn)	0.458	0.00625	-3.1	76.9*	-4.8
N#Cc1c(-c2cccs2)cc(-c2cccnc2)nc1N	.	.	i	52.9*	-0.1
CCCC(Oc1ccc(Br)cc1)c1nc2c3cc(OC)c(OC)cc3nc(=S)n2[nH]1 (stereo not drawn)	-0.0217	-2.92	-0.2	96.8*	44.5
Cc1cc(Cl)ccc1Oc1ccc(C(N)=O)cc1[N+](=O)[O-]	-0.936	0.00108	15.4	47.4	-9.9
CCCNC1=C(N(C(C)=O)c2cccc(F)c2)C(=O)c2ccccc2C1=O	.	-0.22	28.1	99.4*	52.9
CCOC(=O)C1CCN(CCC(=O)Nc2cccc(Cl)c2)CC1	.	-0.712	-17.6	93.2*	10.3
O=C(NC1CCC(NC(=O)C2CCCO2)CC1)C1CCCO1 (stereo not drawn)	.	0.348	-7.4	-10.5	6.4
Cc1ccc2c(c1)c1c(n2CC(O)Cn2c(C)nc3ccccc32)/C(=N\O)CCC1 (stereo not drawn)	.	-0.629	-34.3	57.6*	-12.8
Fc1ccc(COc2cccc(CNCc3ccncc3)c2)cc1	-1.57	-1.5	9.8	95.7*	9.3
CCCCCC(=O)Nc1cc(N(C)C)nc2ccccc12	.	-0.355	.	27.4	63.7*
Cc1ccc(NC(=O)C2CC(Cl)=CCC2C(=O)O)c([N+](=O)[O-])c1 (stereo not drawn)	0.516	0.57	-15.5	-5.7	-10.2
CCOC(=O)c1c(C)[nH]c(C(=O)NCc2ccco2)c1C	0.38	-0.564	5.6	-1.6	-8.3
